PAFAH1B2 FP inh: blocks human PAF acetylhydrolase 1b catalytic subunit 2. P68402. recombinant PAFAH1B2, FP-rhodamine activity probe, fluorescence polarization. inhibition, % at 3.39 µM. 1.2% of 340,000 active. AID 492953;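 active = inhibition above the mean of all tested compounds plus 3 SD, cut at about 24% in these data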;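 also: 0% = enzyme with DMSO and 100% = wells lacking PAFAH1B2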
Target sequence (P68402 whole entry, looked up): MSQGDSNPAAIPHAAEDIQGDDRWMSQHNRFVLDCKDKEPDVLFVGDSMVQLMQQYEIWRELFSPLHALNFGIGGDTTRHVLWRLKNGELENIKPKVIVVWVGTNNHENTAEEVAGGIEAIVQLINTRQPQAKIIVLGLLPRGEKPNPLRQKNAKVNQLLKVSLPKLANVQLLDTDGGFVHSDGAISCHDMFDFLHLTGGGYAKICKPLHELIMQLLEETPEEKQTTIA
PAFAH2 FP inh: inhibitors of human PAFAH2 | Q99487 | recombinant PAFAH2, FP-rhodamine activity probe, fluorescence polarization | inhibition, % at 3.39 µM | 0.99% of 340,000 active | AID 492956;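 active = inhibition above the mean over all tested compounds plus 3 SD, cut at about 30% in these data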;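 also: inhibitors block probe labeling of enzyme so polarization drops; 0% = enzyme with DMSO and 100% = wells lacking PAFAH2 protein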
PP5 primary: blocks human protein phosphatase 5 activity. P53041. purified PP5c, OMFP substrate fluorescence. inhibition, % at 6.7 µM. 0.18% of 320,000 active;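 active = inhibition above the campaign's mean inhibition across all tested compounds plus 3 SD, cut at about 9.5% in these data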;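 also: 0% = DMSO only and 100% = 100 µM cantharidin control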
PP1 counter: PP1-alpha (human) inhibition in PP5 counter-screen. P62136. purified PP1alpha, OMFP fluorescence. inhibition, % at 6.7 µM. 0.9% of 320,000 active. AID 2235;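 active = inhibition above the mean inhibition of all tested compounds plus 3 SD, computed separately for each screening campaign, cut at about 15% in these data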
Target sequence (P62136 whole entry, looked up): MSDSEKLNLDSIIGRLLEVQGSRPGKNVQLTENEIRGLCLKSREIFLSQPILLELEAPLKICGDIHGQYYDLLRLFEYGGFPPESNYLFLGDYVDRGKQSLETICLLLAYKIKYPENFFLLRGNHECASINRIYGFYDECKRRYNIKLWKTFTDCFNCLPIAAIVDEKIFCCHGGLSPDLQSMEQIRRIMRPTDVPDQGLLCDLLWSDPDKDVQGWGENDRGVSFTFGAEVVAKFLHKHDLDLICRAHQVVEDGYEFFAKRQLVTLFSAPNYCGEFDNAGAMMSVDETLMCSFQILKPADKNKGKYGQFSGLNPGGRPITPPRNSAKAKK
PAFAH1B3 inh: PAFAH1B3 (human) inhibition; recombinant PAFAH1B3, FP-rhodamine probe, fluorescence polarization; 0.28% of 340,000 active; Q15102; inhibition, % at 3.39 µM;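 active = inhibition above the screen-wide average of all tested compounds plus 3 SD, cut at about 25% in these data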;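 also: 0% = enzyme with DMSO only and 100% = wells lacking PAFAH1B3 protein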
pPAFAH inh: pPAFAH (human) enzyme inhibition; Q13093; recombinant pPAFAH, FP-rhodamine probe fluorescence polarization; inhibition, % at 3.39 µM; 1.5% of 330,000 active; AID 463082;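 active = inhibition above the mean inhibition across the screen plus 3 SD, cut at about 25% in these data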;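 also: inhibitors block binding of the rhodamine activity-based probe so polarization drops; 0% = enzyme with DMSO and 100% = wells lacking pPAFAH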
An asterisk follows results filed as active; . = no result shown. In the library only some 3.4% were active in any assay of this set; here they are far more common.

SMILES	PAFAH1B2 FP inh	PAFAH2 FP inh	PP5 primary	PP1 counter	PAFAH1B3 inh	pPAFAH inh
Cc1cc(=O)oc2cc(OCCSCCN3CCCCC3)ccc12	-1	-4	1	-3	7	0
CN(C)S(=O)(=O)c1ccc(N2CCCC2)c(C(=O)NCC2CCCCC2)c1	3	0	-2	1	5	28*
O=C1c2cc(O)cc(O)c2C(=O)c2c1cc(O)c([C@@H](CO)CCO)c2O	19	18	4	0	17	31*
O=C(COC(=O)c1ccc([N+](=O)[O-])o1)Nc1ccc2c(c1)OCO2	4	7	.	.	5	7
COc1ccc(CC(O)CC2c3c(cc4c(c3OC)OCO4)CCN2C)cc1 (stereo not drawn)	2	-2	5	-2	0	4
O=S(=O)(O)c1cc(O)c2c(O)c(N=Nc3cc(Cl)ccc3O)c(S(=O)(=O)O)cc2c1	34*	49*	8	11	35*	33*
COCCCn1c(C23CC4CC(CC(C4)C2)C3)n[nH]c1=S	7	-3	3	2	6	-8
CCCCCCCCn1c(=O)c(C(=O)OCC)c(O)c2ccccc21	24*	2	1	0	9	5
O=C(COc1cccc(C(F)(F)F)c1)NNC(=O)c1ccc(=O)[nH]c1	5	4	.	.	10	-1
N#Cc1c(Nc2ccccc2)sc(C(=O)c2ccc(F)cc2)c1N	30*	7	1	1	6	17
O=C(COC(=O)c1cccs1)c1ccccc1	4	34*	1	-1	14	9
CCC1CCc2c(sc(NC(=O)c3ccoc3C)c2C(N)=O)C1 (stereo not drawn)	1	2	3	9	-4	25*
O=C1C=C(c2cccs2)CC(c2cccs2)C1n1cnc([N+](=O)[O-])c1 (stereo not drawn)	5	4	2	0	1	1
COc1cccc(NC(=O)CN(C)CC(=O)NCc2ccc3c(c2)OCO3)c1	3	-3	0	-2	11	3
COc1ccccc1C(NC(C)=O)c1cc(Cl)c2cccnc2c1O (stereo not drawn)	1	7	-1	-2	8	10
S=c1[nH]nc(-c2ccccc2Cl)n1Cc1ccccc1	27*	2	2	-3	-2	8
O=C(NCCCO)c1ccc2nc(-c3ccco3)c(-c3ccco3)nc2c1	18	33*	.	.	29*	.
O=C(Cc1cccc2ccccc12)Nc1ccc(-c2cc3ccccc3oc2=O)cc1	-2	-17	0	17*	-5	-4
CSc1ccccc1NC(=O)CN(C)CC(=O)Nc1cc(C)ccc1C	0	3	3	1	2	0
O=C(CSc1ccccc1C(=O)O)NC1CCCCCC1	8	7	2	-1	7	6
Cc1ccc(S(=O)(=O)N2CCC(C(=O)OCCOc3ccccc3)CC2)cc1C	4	9	0	-2	11	28*
Cc1ccccc1NC(=O)COC(=O)C1=COCCO1	3	21	2	1	7	0
Cc1cc(C)cc(NC(=O)CCC(=O)N2CCSc3ccccc32)c1	6	0	2	-6	1	12
C=CCn1c(NS(=O)(=O)c2ccccc2)c(S(=O)(=O)c2ccc(C)cc2)c2nc3ccccc3nc21	3	3	13*	30*	7	10
COc1ccc(/C=N/NC(=O)c2cccnc2)c(C(=O)O)c1OC	3	8	0	4	9	4
SMILES	PAFAH1B2 FP inh	PAFAH2 FP inh	PP5 primary	PP1 counter	PAFAH1B3 inh	pPAFAH inh
Cc1cc(C2=NNC(=NC3CC3)SC2)c(C)n1-c1ccccc1F	3	6	2	14	15	15
CCOc1cccc(C(=O)Nc2ccc(N3CCCC3)cc2)c1	-7	1	4	16*	7	20
O=C(CN1C(=O)S/C(=C\c2ccccn2)C1=O)Nc1ccccc1	-5	4	.	.	-2	.
O=C(CSc1nc2ccccc2s1)NNC(=S)Nc1ccc(Br)cc1	24*	4	5	7	7	20
O=C(c1cc2ccccc2o1)N(Cc1nnc(-c2ccccc2Cl)o1)C1CC1	7	5	-1	15*	5	-1
COc1cc(Br)c(/C=C/c2ccc3cccc(O)c3n2)cc1OC	5	1	1	4	9	7
CC(=O)c1ccc(S(=O)(=O)N2CCC(c3nc4ccccc4[nH]3)CC2)cc1	1	-9	3	6	1	0
CNS(=O)(=O)c1cccc(C(=O)OCC(=O)C23CC4CC(CC(C4)C2)C3)c1	30*	46*	0	-1	1	6
OCCCn1c(CCNc2nc(-c3ccc(Cl)cc3)cs2)nc2cc(C(F)(F)F)ccc21	27*	6	3	1	5	7
COc1cc(CCC(=O)OCC(=O)N2CCc3ccccc32)cc(OC)c1OC	1	-2	3	17*	0	3
COCCNC(=O)C1(C)C=CC2(CCCCC2)N1C(=O)c1ccccc1 (stereo not drawn)	11	-5	-4	5	3	1
O=C(CCN1C(=O)/C(=C/c2ccccc2Cl)SC1=S)NC1=NCCS1	34*	5	2	-2	-4	6
O=C(COC(=O)/C=C/c1ccccc1)Nc1ccc(Cl)cn1	4	29	1	3	3	3
O=C(Nc1nc(-c2ccccc2)cs1)c1ccc(=O)[nH]c1	-1	-5	3	1	1	-2
COc1ccc([N+](=O)[O-])cc1NC(=O)COC(=O)C=C(C)C	-7	-32	1	0	4	2
Cc1nn(-c2ccccc2)c(C)c1/C=N/NC(=O)CSc1nc2ccccc2c(=O)n1-c1ccc(Br)cc1	-3	-2	1	1	-8	-2
O=S(=O)(NC1CCCCC1NS(=O)(=O)c1ccc(F)cc1)c1ccc(F)cc1 (stereo not drawn)	2	-3	0	-2	3	5
CCNC(=S)NNC(=O)c1cc(-c2ccc(OCC)cc2)nc2ccccc12	4	-3	2	-5	1	27*
Cc1ccc(S(=O)(=O)Nc2ccc(Cl)cc2C(=O)c2ccc(F)cc2)cc1	43*	5	2	1	5	5
O=C(O)c1ccc(CN2C(=O)c3cccc4c([N+](=O)[O-])ccc(c34)C2=O)cc1	18	16	.	.	31*	.
CCOC(=O)c1c(-c2ccccc2)oc2ccc(OCC(=O)NNC(=O)CCC(=O)O)cc12	3	-3	.	.	4	.
O=C(CCC1CCCN(C(=O)CCCc2ccccc2)C1)N1CCN(c2ccccn2)CC1 (stereo not drawn)	7	-2	1	-1	4	25*
